AmpC no deterg = qHTS Inhibitors of AmpC Beta-Lactamase (assay without detergent); P00811; AmpC nitrocefin hydrolysis, absorbance 480 nm, 0.0001% Triton; Potency, µM (titrated, usually from 57.1 µM), without a hit: top-dose activity change, negative = inhibition, actives largely listed as inhibitors; 0.52% of 330,000 active;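 note: plate controls were no compound for no effect and no enzyme for full effect; nearly all actives have a fitted effect of over 20% in size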
Target sequence (P00811 whole entry, looked up): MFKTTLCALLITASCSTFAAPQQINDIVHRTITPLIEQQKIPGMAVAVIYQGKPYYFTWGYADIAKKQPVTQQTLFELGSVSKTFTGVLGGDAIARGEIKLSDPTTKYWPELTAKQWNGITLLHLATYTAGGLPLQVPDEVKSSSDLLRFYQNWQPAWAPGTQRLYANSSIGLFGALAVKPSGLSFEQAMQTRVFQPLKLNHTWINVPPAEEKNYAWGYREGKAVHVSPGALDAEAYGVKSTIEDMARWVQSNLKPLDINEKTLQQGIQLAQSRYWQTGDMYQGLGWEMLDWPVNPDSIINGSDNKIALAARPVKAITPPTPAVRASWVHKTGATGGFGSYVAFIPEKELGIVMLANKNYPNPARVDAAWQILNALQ
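AmpC (5.3 nM in the dispensed reagent) in 20 mM phosphate pH 7.0 with 0.01% (detergent screen) or 0.0001% Triton X-100 was preincubated with compounds for 15 min at room temperature. Nitrocefin was then added from an 800 uM solution, and hydrolysis was followed at 480 nm.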
Sm TGR block = qHTS Assay for the Inhibitors of Schistosoma Mansoni Peroxiredoxins; Schistosoma mansoni thioredoxin glutathione reductase (TGR), Q962Y6; purified TGR, DTNB reduction, TNB absorbance 405 nm; Potency, µM (doses to about 114 µM), for inactives: at the highest dose activity change, negative = inhibition, hits mostly inhibitors; 3% of 360,000 active; AID 485364, 2010; note: nearly all actives have a fitted effect of over 60% in size
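Kinetic colorimetric format: TGR-catalysed, NADPH-driven DTNB reduction monitored via TNB absorbance. Enzyme dispensed at 20 nM; compound exposure 15 min at room temperature before reaction start.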
AMA1-RON2 inh = qHTS for Inhibitors of AMA1-RON; Towards Development of Antimalarial Drug Lead: Primary Screen; 0.2% of 360,000 active; Plasmodium falciparum AMA1 (3D7) - RON2 peptide interaction; AID 720542, 2013; Potency, µM (top dose mostly 58.2 µM), for the others: top-dose activity change, negative = inhibition, hits mostly inhibitors; AlphaScreen AMA1-biotinylated RON2 peptide binding;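 note: 0% = vehicle wells and -100% = peptide control; nearly all actives have a fitted effect of over 45% in size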
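AMA1 (3D7) with his tag at 25 nM final met compounds first, then biotinylated RON2 peptide at 25 nM; detection used donor plus acceptor beads, 10 µg/mL apiece, read by AlphaScreen after 30 min at room temperature.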
FMDV inh = High Throughput Screening for Foot and Mouth Disease Virus Antivirals; FMDV antiviral cell-based qHTS; Potency, µM (titrated, usually from 57.9 µM), without a hit: at the highest dose activity change, negative = inhibition, actives largely listed as inhibitors; 1.2% of 410,000 active; calls by dose curve; tested in HEK293T cells; note: read-out not given here; nearly all actives have a fitted effect of over 45% in size
AmpC inh detg = qHTS Inhibitors of AmpC Beta-Lactamase (assay with detergent); P00811; AmpC hydrolysis of nitrocefin, absorbance 480 nm, 0.01% Triton; Potency, µM (series often up to 114 µM), for inactives: at the highest dose activity change, negative = inhibition, hits mostly inhibitors; 0.041% of 370,000 active; AID 485294, 2010;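 note: 0% = no-compound wells and -100% = no-enzyme wells; nearly all actives have a fitted effect of over 25% in size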
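20 mM phosphate pH 7.0 + 0.01% (detergent screen) or 0.0001% Triton X-100; 5.3 nM AmpC reagent; cpd preinc 15 min RT; nitrocefin (800 uM stock) to start; A480 q20 s × 4 min; Activity was normalised to no-enzyme and no-compound control wells.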
Active calls of the source: *; ? = inconclusive; nt = no result given; [ ] = dose if it differs, or a comment. Compounds with a hit are over-represented: about 4.1% of the library has one in this group of screens. Unless noted, calls come from the whole dose curve; as a rule, active = well fitted curve in the direction sought with a large enough effect; inconclusive = small, poorly fitted or top-dose-only effect, or another doubt; inactive = no such curve, though single readings can be large; an effect the other way counts as inactive or inconclusive. Unless noted, % is set by controls: 0 for no effect and ±100 for the full control effect; potency is the fitted concentration of half-maximal effect.

SMILES | AmpC no deterg | Sm TGR block | AMA1-RON2 inh | FMDV inh | AmpC inh detg
O=C(C1CCC(Cn2c(=O)c3sccc3n(Cc3ccccc3F)c2=O)CC1)N1CCOCC1 (centres undefined) | nt | -4% | nt | -16% | 21%
COc1ccc(NC(=O)c2ccc(=O)oc2)cc1 | -16% | 45µM* | 6% | nt | -10%
O=C(/C=C/c1ccc(Cl)cc1)N1CCN(c2ccc([N+](=O)[O-])c(N3CCOCC3)c2)CC1 | 99% | -5% | -2% | 14µM* | -14%
CCN(Cc1ccccc1)C(=O)c1cc2c(OC)c(OC)c(OC)cc2[nH]1 | 60% | 35µM* | -10% | 8% | ?
Nc1c(C(=O)Nc2ccc(OC(F)(F)F)cc2)sc2nc(-c3ccncc3)ccc12 | nt | 0% | nt | ? | 25%
Cc1ccc(C)c(N2CCN(C(=O)c3ccc4c(c3)N(Cc3ccc(F)cc3)C(=O)c3ccccc3S4=O)CC2)c1 (centres undefined) | nt | 9% | nt | -5% | -7%
CS(=O)(=O)N(Cc1ccccc1)c1ccc(C(=O)Nc2ccc(C(N)=O)cc2)cc1 | -14% | -60% | 0% | -5% | 0%
COc1cc2c(cc1OC)n(CC(=O)c1ccc(F)cc1)c(=O)n1nc(CCn3nc(C)cc3C)nc21 | nt | -2% | nt | -6% | 0%
COc1ccc(C2=NOC3(CC(=O)N(c4ccc(F)cc4)C3=O)C2)cc1 (centres undefined) | -55% | 20µM* | -8% | -6% | 0%
Cc1nnc(SCc2c(Cl)cccc2Cl)n(N)c1=O | -12% | 4% | -21% | -15% | 5%
COc1ccccc1C(=O)N1c2ccccc2C(C)(c2ccc(Cl)cc2)CC1(C)C (centres undefined) | nt | -9% | nt | ? | 2%
COc1ccccc1-c1cc(C(F)(F)F)nc(S(=O)(=O)CCCC(=O)O)n1 | -5% | ? | -9% | 25µM* | -5%
O=C(NC(Cc1ccccc1)C(=O)NCc1ccccn1)c1ccco1 (centres undefined) | -21% | ? | 55% | 24% | ?
COc1ccc(Cl)cc1NC(=O)c1cc(S(=O)(=O)N(C)Cc2ccccc2)ccc1F | nt | 2% | nt | 0% | -7%
Cc1ccc(-n2c3c(cc(C(=O)NCc4ccco4)c2=O)C(=O)CC(C)(C)C3)cc1 | 58% | 22µM* | -19% | -19% | -4%
C=CCn1c2ccccc2c(=O)c2cc(C#CC3(O)CCCCC3)ccc21 | 1% | -20% | 19% | -16% | 7%
O=C1OC(Nc2nc(-c3ccc(F)cc3)cs2)c2ccccc21 (centres undefined) | -39% | 4µM* | 0% | -19% | -9%
O=C1C(Cl)=C(N2CCCCC2)C(=O)N1c1ccccc1Cl | -18% | 1% | 50% | -13% | ?
COc1ccccc1N(CC(=O)NCCSCc1ccco1)S(=O)(=O)c1ccccc1 | -3% | 50µM* | -22% | -24% | ?
CCOc1cc(C2C3=C(CCCC3=O)Nc3ccc4ncccc4c32)ccc1O (centres undefined) | -29% | -19% | -14% | -2% | -4%
O=C(O)c1cccc(NC(=O)c2ccc(N3C(=O)c4ccc(C(=O)Nc5cccc(C(=O)O)c5)cc4C3=O)cc2)c1 | -21% | 4% | -1% | -12% | 5%
Cc1ccc(S(=O)(=O)CNC(=S)c2cccc(Cl)c2)cc1 | -20% | 3.5µM* | -1% | -9% | -9%
CC(C)(C)OC(=O)NCc1ccc(CNC(=O)c2[nH]cnc2C(=O)NCC(=O)OCc2ccccc2)cc1 | 33% | 1% | 124% | 28µM* | 2%
COc1ccc(C2c3c(n(C)c4ccccc34)C(=O)N2CC(=O)Nc2cccc(Cl)c2C)cc1 (centres undefined) | nt | 4% | nt | -16% | 8%
CCSc1nnc(NC(=O)c2nc(S(=O)(=O)Cc3ccc(F)cc3)ncc2Cl)s1 | -24% | 35µM* | 69% | 8.9µM* | -3%
SMILES | AmpC no deterg | Sm TGR block | AMA1-RON2 inh | FMDV inh | AmpC inh detg
CC[n+]1ccc(/C=C/c2ccc(N(C)C)cc2)c2ccccc21 | 22% | -21% | 28µM* | 18µM* | -8%
Cc1ccc(C(=O)COC(=O)c2cccs2)cc1 | -19% | -5% | 5% | 22µM* | -8%
O=C(NCc1nnc2n1CCN(Cc1cc3c(cc1Cl)OCO3)CC2)C1CCOC1 (centres undefined) | nt | nt | nt | -2% | nt
COc1cccc(CNC(=O)C(=O)NCC(c2cccs2)S(=O)(=O)c2cccs2)c1 (centres undefined) | nt | 25µM* | nt | ? | 1%
COc1ccccc1NC(=S)NC(=O)CC(C)C | -21% | 28µM* | 1% | 8% | -1%
CC1C/C(=C/c2ccco2)C(=O)/C(=C/c2ccco2)C1 (centres undefined) | -22% | 1.4µM* | nt | nt | -15%
COc1ccc2c(c1)c(=O)c(C(=O)c1ccc(C)cc1)cn2Cc1ccccc1F | nt | -2% | nt | -27% | -12%
NS(=O)(=O)c1ccc(NC(=O)c2ccc(S(=O)(=O)N3CCc4ccccc43)cc2)cc1 | 18µM* | -2% | -12% | -1% | -6%
COc1ccc(CNC(=O)C2CCN(c3nnc(-n4c(C)ccc4C)s3)CC2)c(OC)c1 | nt | -27% | nt | -20% | 19%
CC(C)(C)c1ccc(CN2N=Nc3ccccc3S2(=O)=O)cc1 | -48% | 13µM* | -11% | ? | -8%
COc1ccc(C(=O)NC(=S)Nc2cccc3ncccc23)cc1[N+](=O)[O-] | -16% | 6.3µM* | 106% | -21% | 1%
NC1=C(Cl)C(=O)c2ccc(S(N)(=O)=O)cc2C1=O | nt | nt | -19% | 2.5µM* | nt
O=[N+]([O-])CC(c1ccc(F)cc1)c1c[nH]c2ccccc12 (centres undefined) | -33% | -7% | -1% | -27% | -1%
COc1ccc(C(=O)c2ccsc2N)cc1 | -28% | 13µM* | -1% | 31% | -15%
N#C/C(=C\c1ccc([N+](=O)[O-])o1)c1nc2ccccc2[nH]1 | -15% | -31% | 1% | 25µM* | -9%
O=c1[nH]c(=O)n(CCC2=CCCCC2)c(O)c1/C=N/Nc1cccc2ccccc12 | 28µM* | 20µM* | 21% | ? | 4%
CN[C@H]1C[C@@H](N)[C@H](O)[C@@H](O[C@@H]2O[C@H](CO)[C@H](O)[C@@H]3OC4(O[C@H]23)O[C@H](C(N)CO)[C@H](O)[C@H](O)[C@H]4O)[C@@H]1O (some centres undefined) | nt | nt | nt | 9% | nt
O=C(O)c1cccc(Cn2c(Cl)c(/C=N/NC(=O)c3cc4ccccc4cc3O)sc2=O)c1 | -31% | 32µM* | 24% | -21% | 1%
Cc1ccccc1N1C(=O)NC(=O)/C(=C/c2ccc(N3CCOCC3)o2)C1=O | -35% | 22µM* | -26% | -6% | 1%
O=C(O)Cn1cc(/C=C2\C(=O)NC(=O)N(Cc3ccco3)C2=O)c2ccccc21 | -6% | 5µM* | -6% | -9% | -1%
O=c1[nH]c(=O)n(CCC2=CCCCC2)c(O)c1/C=N/Nc1ccccc1 | -10% | ? | -2%[2.32 µM] | ? | -1%
Cc1ccc(-n2nc(C(=O)N3CCN(c4ccc(F)cc4)CC3)c(=O)n(C)c2=O)cc1 | nt | 6% | nt | -16% | 25%
